Screening data (PubChem BioAssay)
TDP1 cell noCPT: qHTS for Inhibitors of human tyrosyl-DNA phosphodiesterase 1 (TDP1): qHTS in cells in absence of CPT; DT40 Tdp1-/- hTDP1 cells, no CPT, ATP luminescence, 48 h; Potency, µM (doses to about 46.2 µM), for the others: at the top dose activity change, negative = growth inhibition, most hits filed as inhibitors; actives 15% (n = 420,000); AID 686978, 2013; also: potency is read from the fitted curve at half-maximal effect; % is scaled to controls: 0 for no effect and ±100 for the full control effect; nearly all actives have a fitted effect of over 55% in size
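Chicken DT40 Tdp1-/- cells stably complemented with human TDP1 were seeded at 400 cells/well with DMSO in place of 20 nM camptothecin. After compound pinning, cells grew at least 48 hr at 37 °C; viability read by CellTiter-Glo luminescence.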
HepG2 tox: counter-screen for TGF-b inhibitors: cytotoxicity in HepG2 cells; HepG2 CAGA-GFP viability, ATP luminescence, 18 h; Potency, µM (highest dose often 46.1 µM), for the others: at the top dose activity change, negative = cytotoxicity, usual class: cytotoxic; actives 0.76% (n = 410,000); AID 588856; also: potency is read from the fitted curve at half-maximal effect
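HepG2 CAGA-GFP cells (1000/well, DMEM with 1% FBS) received compound, then TGF-beta at 500 pg/mL final, and were incubated 18 hours at 37 degrees C. Viability was read by CellTiter-Glo luminescence. Media-only wells were set as complete cell-killing and DMSO as no toxicity.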
TGFb inhibitor: TGF-b pathway inhibition; actives 1.2% (n = 410,000); Potency, µM (series often up to 46.1 µM), without a hit: at the top dose activity, negative = inhibition, usual class: inhibitors; HepG2 CAGA-GFP TGF-b/SMAD3 reporter, GFP fluorescence, 18 h; TGF-beta stimulated, 500 pg/mL final; also: potency is read from the fitted curve at half-maximal effect; % is scaled to controls: 0 for no effect and ±100 for the full control effect; nearly all actives have a fitted effect of over 65% in size
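First, reporter cells (HEPG2 CAGA-GFP) rested 2 h at 37 degrees C. Next, compounds were pinned in and TGF-beta added to 500 pg/mL final. After 18 h, GFP was imaged per cell and summed per well.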
ASM inhibitor: inhibitors of human secretory acid sphingomyelinase; P17405; Potency, µM (titrated, usually from 57.5 µM), for inactives: top-dose activity change, negative = inhibition, actives largely listed as inhibitors; AID 504937; placental ASM, HMU-PC fluorogenic substrate, 60 min; actives 0.006% (n = 340,000); also: potency is read from the fitted curve at half-maximal effect
Target sequence (P17405 47-631 limits assumed): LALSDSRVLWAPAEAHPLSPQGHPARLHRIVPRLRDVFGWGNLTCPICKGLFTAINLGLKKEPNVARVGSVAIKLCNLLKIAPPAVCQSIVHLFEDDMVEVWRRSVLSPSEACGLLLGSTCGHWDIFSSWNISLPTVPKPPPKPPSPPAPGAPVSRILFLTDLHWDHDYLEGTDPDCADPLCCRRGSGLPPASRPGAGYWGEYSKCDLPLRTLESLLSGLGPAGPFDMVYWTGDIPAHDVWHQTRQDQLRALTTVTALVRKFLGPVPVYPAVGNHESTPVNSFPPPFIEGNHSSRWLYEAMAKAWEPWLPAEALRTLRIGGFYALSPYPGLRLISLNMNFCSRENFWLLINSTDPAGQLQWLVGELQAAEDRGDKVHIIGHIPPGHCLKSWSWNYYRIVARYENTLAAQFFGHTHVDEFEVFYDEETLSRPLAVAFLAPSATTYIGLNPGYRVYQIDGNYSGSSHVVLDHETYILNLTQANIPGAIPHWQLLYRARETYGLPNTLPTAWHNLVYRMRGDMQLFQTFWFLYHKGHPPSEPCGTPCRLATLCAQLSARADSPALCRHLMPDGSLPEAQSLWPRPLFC
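HMU-PC0 cleavage (9 uM final) by human placental ASM, 60 min at 37 °C following 10 min compound exposure at RT; stopped at pH 10, fluorescence Ex 386/Em 447 nm.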
IL-1B inflam inh: blocks inflammasome-driven IL-1 beta release; THP-1 LPS/ATP IL-1B secretion, AlphaLISA, 16 h; active compounds read low; activity change, % at 57.5 µM; actives 4.7% (n = 360,000); AID 743279; in the data active = activity change below about -50%; inconclusive = mostly about -30% to -49%; also: % is scaled to controls: 0 for no effect and ±100 for the full control effect
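THP-1 cells pretreated 1 hr with compounds (up to 57.5 uM final), then stimulated with LPS (250 ng/mL final) plus ATP (1.25 mM final); secreted IL-1B measured by AlphaLISA after 16 hr, decreased signal indicating inhibition.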
TDP1 cell CPT: DT40-hTDP1 cell growth loss with CPT | chicken DT40 Tdp1-/-;hTDP1 cells + 20 nM CPT, ATP luminescence, 48 h | Potency, µM (highest dose often 46.2 µM), for inactives: at the highest dose activity change, negative = growth inhibition, actives largely listed as inhibitors | actives 12% (n = 420,000) | AID 686979; also: potency is read from the fitted curve at half-maximal effect; % is scaled to controls: 0 for no effect and ±100 for the full control effect; nearly all actives have a fitted effect of over 55% in size
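Cell growth measured by CellTiter-Glo luminescence after a minimum 48 h, 37 C compound exposure with 20 nM CPT in Tdp1-knockout DT40 cells stably expressing hTDP1, seeded 400/well; qHTS titration format.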
An asterisk follows results filed as active; ? = inconclusive; nt = no result given; ! = not active in a repeat. The list is not random: actives were taken first. Their share in the collection is about 19%. Unless noted, calls follow the shape of the dose curve; as a rule, active = well fitted curve in the direction sought with a large enough effect; inconclusive = small, poorly fitted or top-dose-only effect, or another doubt; inactive = no such curve, though single readings can be large; an effect the other way counts as inactive or inconclusive.

SMILES	TDP1 cell noCPT	HepG2 tox	TGFb inhibitor	ASM inhibitor	IL-1B inflam inh	TDP1 cell CPT
O=C(OCCN1CCCCC1)C(O)(c1ccccc1)c1ccccc1	-1%	nt	nt	nt	nt	7%
CCCOP(=O)(OCCC)C(Nc1cccc(C(F)(F)F)c1)c1ccc(C)cc1 (stereo unspecified)	23µM*	-17%	?	-3%	-2	?
ClCCN(CCCl)c1ccc(C=NNc2ncccn2)cc1	5.2µM*	-30%	28%	-8%	2	4.6µM*
NC(=O)c1ccsc1NC(=O)COC(=O)Cc1ccccc1	?	1%	-2%	-1%	19	-6%
CC(C)(N)Cc1ccc(Cl)cc1	-27%	nt	nt	nt	nt	?
COc1ccccc1-n1c(Cc2ccccc2)nc2ccccc2c1=O	-30%	-23%	-1%	1%	?	2%
CCC1C(=O)OCC1Cc1cncn1C (stereo unspecified)	-6%	nt	nt	nt	nt	7%
CC(C)c1ccc(C(O)P(=O)(OCc2ccccc2)c2ccc(N(C)C)cc2)cc1 (stereo unspecified)	26µM*	-82%	?	-12%	?	?
C[C@H](CO)N1C[C@H](C)[C@H](CN(C)C(=O)Nc2cccc3ccccc23)Oc2c(NC(=O)c3ccc(-c4nccs4)cc3)cccc2C1=O	?	1%	?	-9%	-7	?
COc1ccc(NC(=O)Cn2c(=O)c3cccn3c3ccccc32)cc1Cl	?	0%	-7%	nt	nt	?
C=C[C@H](Cc1ccccc1)N(Cc1ccccc1)S(=O)(=O)N(Cc1ccccc1)[C@H](C=C)Cc1ccccc1	13µM*	2%	-2%	4%	44	?
CSc1ncc(CN2CCCC(C(=O)c3sccc3C)C2)cn1 (stereo unspecified)	?	-13%	?	1%	54	?
C=C1C/C(=C/C)C(=O)O[C@@H]2CCN3CC=C(COC(=O)[C@]1(C)O)[C@@H]23	-18%	-1%	-10%	nt	nt	-26%
Cc1ccc(-c2nc(S(=O)(=O)c3ccccc3)c(SCC(=O)NC3CCCCC3)o2)cc1	?	1%	-5%	nt	nt	13µM*
CC[C@H](O)C(C[C@H](C)N(C)C)(c1ccccc1)c1ccccc1	?	nt	nt	nt	nt	44µM*
CC(Sc1ncnc2sccc12)C(=O)Nc1ccc(S(=O)(=O)N2CCOCC2)cc1 (stereo unspecified)	-33%	-6%	-4%	-3%	15	?
CCc1ccc(-n2nc(C)c3c2NC(=O)CSC3c2ccccc2C)cc1 (stereo unspecified)	18µM*	-17%	?	nt	nt	?
COc1ccccc1NC(=O)Cn1c(=O)oc2cc(S(=O)(=O)N3CCCC3)ccc21	?	0%	15%	-3%	38	-7%
COc1cc2c(cc1O)C[C@H]1NCCc3cc4c(c-2c31)OCO4	23µM*	-29%	?	128%	-26	18µM*
Brc1ccc2[nH]cc(/C=N/N3CCCCC3)c2c1	15µM*	-27%	?	-5%	-65*	?
C[C@]12CCC3C(CC[C@H]4C[C@@H](O)[C@H](O)C[C@]34C)C1CC[C@@H]2O (stereo partly specified)	-11%	-6%	12%	-2%	17	-16%
CCOP(=O)(OCC)C(Nc1ccccc1)c1cc(OC)ccc1OC (stereo unspecified)	?	-23%	-12%	5%	0	?
C[N+]1(CC2COC(c3ccco3)O2)CCCCC1 (stereo unspecified)	-3%	-13%	-10%	3%	-6	1%
Cc1cnc(SCc2ccccn2)nc1C1CCCN(C(=O)c2scc3c2CCCC3)C1 (stereo unspecified)	10µM*	nt	nt	nt	nt	12µM*
CCCC[C@H]1C(=O)O[C@H](C)[C@H](NC(=O)c2cccc(NC=O)c2OC)C(=O)O[C@@H](C)[C@@H]1OC(=O)CC(C)C	6.7µM*	nt	nt	nt	nt	?
SMILES	TDP1 cell noCPT	HepG2 tox	TGFb inhibitor	ASM inhibitor	IL-1B inflam inh	TDP1 cell CPT
CN(C)C/C=C(/c1ccc(Br)cc1)c1cccnc1	12µM*	-4%	40%	-7%	-20	30µM*!
O=c1[nH]c(=S)n(-c2ccc(Cl)cc2)c(O)c1C=Nc1ccc(N2CCOCC2)cc1	1%	-5%	-3%	-15%	15	-20%
O=c1c([N+](=O)[O-])cn(O)cc1[N+](=O)[O-]	1%	2%	-3%	-17%	5	-17%
O=C(Nc1cccc(F)c1)N1CC2(CCN(C(=O)Oc3ccccc3)CC2)C1	?	nt	nt	nt	nt	9%
Cc1ccc(S(=O)(=O)N(C)C[C@H]2Oc3c(NC(=O)Nc4cccc5ccccc45)cccc3C(=O)N([C@@H](C)CO)C[C@@H]2C)cc1	?	-4%	?	-12%	?	16µM*
COc1cccc(O)c1CN1CCCC(C(=O)c2ccccc2SC)C1 (stereo unspecified)	18µM*	-36%	?	9%	-29	16µM*
C[C@@H]1CCCCO[C@H](CN(C)Cc2ccccc2)[C@@H](C)CN([C@H](C)CO)C(=O)c2cc(NC(=O)c3ccccc3)ccc2O1	18µM*	-35%	-27%	nt	-17	?
CC(C)c1ccc(N2C(=O)NC(=O)/C(=C\c3cnc(-c4ccccc4)nc3)C2=O)cc1	?	-24%	159%	3%	-4	?
Cc1nn(CC(C)C)c(Cl)c1C(=O)NC1CCCC1	5%	4%	-7%	nt	-10	4%
CCOC(=O)CNC(=O)CNC(=O)c1nn(-c2ccc(OC)c(Cl)c2)c(=O)c2ccccc12	-5%	-16%	6%	2%	-2	?
CCc1nc2ccccc2c(=O)n1-c1ccc2ccccc2c1	?	6%	14%	0%	12	?
O=C1NCN(c2ccccc2)C12CCN(C(CCc1ccccc1)c1nnnn1C1CCCCC1)CC2 (stereo unspecified)	?	-49%	13µM*	nt	-56*	?
COc1cc(CN2CCCC(C(=O)c3sccc3C)C2)cc(OC)c1O (stereo unspecified)	?	14%	-3%	0%	-11	?
O=C(CCl)Nc1sccc1C(=O)c1ccccc1	?	-166%	?	12%	-103*	15µM*
CC1C(=O)OC2CCN3CC=C(COC(=O)[C@](C)(O)[C@]1(C)O)C23 (stereo partly specified)	-28%	nt	nt	nt	nt	?
CC(C)[C@H]1C(=O)N2CCC[C@H]2[C@]2(O)O[C@](NC(=O)[C@@H]3C=C4c5cccc6[nH]cc(c56)C[C@H]4N(C)C3)(C(C)C)C(=O)N12	5.8µM*	-1%	9%	26%	-11	?
COc1ccc(C(=O)C2CCCN(C3CSCCSC3)C2)cc1OC (stereo unspecified)	?	-29%	-4%	2%	5	-1%
